About 5,900 (2.8%) of roughly 210,000 compounds were called active. Roughly 5% stayed inconclusive and do not appear here. Calls follow the shape of the dose curve; as a rule, active = well fitted activation curve with a large enough effect; inconclusive = small, poorly fitted or top-dose-only effect; inactive = no such curve, though single readings can be large or run the other way. The list comes from a sample in which actives are over-represented; it also holds similar structures and randomly drawn compounds. Where a call stands in place of a potency, no number is given.
Assay: qHTS Assay for Enhancers of SMN2 Splice Variant Expression; also: nearly all actives have a fitted effect of over 55% in size
Settings: HEK293 SMN2-luciferase splicing reporter, luminescence, 30-36 h; series mostly up to 46.1 µM
In short: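 HEK293 cells carry an SMN2 […]–luciferase reporter in which exon 7 inclusion puts luciferase in frame. Cells were plated 10-12 h before compound addition, then incubated 30-36 h at 37C. ONE-Glo luminescence was read; sodium butyrate at 4.5 mM final served as control.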
Potency is read from the fitted curve at half-maximal effect.

SMILES | Potency
S=C(c1ccc(-c2ccccc2)o1)N1CCCCC1 | 12.6 µM (active)
O=C(CN1C(=O)COc2ccccc21)Nc1ccc(F)cc1 | inactive
CC(=O)C1C(c2ccc(Cl)cc2)NC(=O)NC1(O)C(F)(F)F (configuration not stated) | inactive
CCCC(=O)Nc1ccc2oc(-c3ccc(O)c(Br)c3)nc2c1 | 11.2 µM (active)
Cc1ccc(F)cc1NC(=O)CCSc1nc(-c2ccco2)cc(C(F)(F)F)n1 | inactive
CSc1ccc(CCNC(=O)c2cnn(-c3ccccc3)c2-n2cccc2)cc1 | inactive
COc1cc(NS(=O)(=O)c2cccs2)cc(OC)c1 | inactive
Cc1ccc(Cl)cc1NC(=O)C1CCCN(c2cnccn2)C1 (configuration not stated) | inactive
Cc1ccccc1Nc1nc(N)nc(CN2CCN(c3ccccn3)CC2)n1 | inactive
CCC(=O)N1CCc2cc(S(=O)(=O)NC(CC(C)C)C(=O)NCCc3cccc(C)c3)ccc21 (configuration not stated) | inactive
CCCCNC(=O)c1ccc2c(c1)NC(=O)C(C(C)C)N2 (configuration not stated) | inactive
Cc1ccc(NC(=O)C(Cc2ccccc2)NS(=O)(=O)c2ccc3c(c2)oc(=O)n3C)cc1C (configuration not stated) | inactive
CCOC(=O)c1c(C)[nH]c(C(=O)NCc2ccccc2OC)c1C | 10 µM (active)
Cc1cc(NC(=O)Nc2ccccc2[N+](=O)[O-])no1 | inactive
O=C(CN1C(=O)COc2ccccc21)NCCN1CCc2ccccc2C1 | 7.08 µM (active)
CCOc1ccc(NC(=O)CSc2c3c(nc4ccccc24)CCCC3)cc1 | inactive
Cc1cccc(-c2nnc(SCC(=O)N3CCCc4ccccc43)o2)c1 | inactive
O=C(Nc1ccc2c(c1)OCCO2)C(c1ccc(F)cc1)N1CCCCC1 (configuration not stated) | inactive
COc1ccc(-c2csc(-c3c(N)c(C(=O)c4ccc(OC)c(OC)c4)n4ccccc34)n2)cc1 | inactive
Cc1ccc(-c2nnc3c4ccccc4c(C)nn23)cc1NC(=O)c1cccc(Br)c1 | inactive
FC(F)(F)c1cnc(Oc2ccccc2-c2nnc(-c3ccc(Cl)cc3)o2)c(Cl)c1 | inactive
COc1ccc(C(=O)Nc2nc(-c3ccc(S(=O)(=O)N4CCOCC4)cc3)cs2)cc1 | inactive
COc1ccc(CCNC(=O)Cn2c(=O)n(-c3ccccc3)c(=O)c3c(C)c(C)sc32)cc1OC | inactive
O=C(CSc1cccc[n+]1[O-])c1ccc(Cl)cc1 | inactive
CCSc1nnc(-c2cc3c(s2)-c2ccccc2CC3)o1 | 15.8 µM (active)
c1ccc(-c2[nH]ncc2-c2nc3ccccc3[nH]2)cc1 | inactive

SMILES | Potency
O=C(Nc1cccnc1)c1ccc2c(c1)OCO2 | inactive
Cc1cc(C)c(NC(=O)CCc2c(C)nc3c(c(C)nn3C(C)(C)C)c2C)c(C)c1 | inactive
COc1ccc(NC(=O)c2ccco2)cc1NC(=O)c1ccc(C#N)cc1F | inactive
COc1ccc(C(=O)NCc2cn3ccccc3n2)cc1 | inactive
CCOC(=O)c1sc(NC(=O)COc2ncnc3ccccc23)c(C(=O)OCC)c1C | inactive
O=c1c2cccnc2n(Cc2cccc(F)c2)c(=O)n1Cc1ccccc1Cl | inactive
Clc1ccc(-c2nnc(SCc3nc4ccccc4s3)o2)cc1 | inactive
COc1cc(SC)ccc1C(=O)Nc1cc(C)ccn1 | 2.24 µM (active)
CC(C)c1ccc(C2CC(=O)N3CN(C4CCCCC4)CSC3=C2C#N)cc1 (configuration not stated) | inactive
CC(C)(C)c1cnnn1-c1ccc([N+](=O)[O-])cc1 | inactive
CCN(CC)S(=O)(=O)c1ccc2c(c1)N(CC(=O)NCC(C)c1ccccc1)C(=O)CO2 (configuration not stated) | inactive
COc1ccc2c(c1)C(c1cccs1)=NNC(c1cccnc1)=N2 | inactive
Cc1ccc(S(=O)(=O)NCC(=O)N(CC(=O)NC(C)(C)C)Cc2cccs2)cc1 | inactive
COc1ccc(NC(=O)CC2COc3ccccc3O2)c(OC)c1 (configuration not stated) | inactive
CCc1cc(C(c2ccccc2OC)N2CCOCC2)c(NC(=O)c2ccccc2)s1 (configuration not stated) | inactive
CC(=O)c1sc(NC(=O)c2ccc(C)cc2)nc1C | 5.62 µM (active)
CSc1ccc(NC(=O)Cn2nnnc2-c2ccccc2F)cc1 | inactive
CS(=O)(=O)c1sc2nc(-c3ccccc3)cc(-c3ccccc3)c2c1N | inactive
Cc1oc2ccc(O)c(CN3CCCCC3)c2c1C(=O)Nc1cccc(C(F)(F)F)c1 | inactive
CCCn1c(NCc2ccc(N(CC)CC)cc2)nc2ccccc21 | inactive
O=C(Nc1ccc(-c2nnc(-c3ccccc3)o2)cc1)C1CCCO1 (configuration not stated) | 3.55 µM (active)
CC(=O)OC(C(=O)NC1CCCCC1)c1ccccc1 (configuration not stated) | inactive
Cc1ccc(C(=O)NNC(=O)c2cccs2)cc1 | inactive
N#Cc1cccc(NC(=O)COC(=O)c2ccccc2C(=O)c2ccc(Cl)c([N+](=O)[O-])c2)c1 | inactive
S=C(NCCc1ccccc1)N1CCCCC1 | 11.2 µM (active)
CN(Cc1ccccc1)C(=O)c1cn(C)c2ccc(S(=O)(=O)N3CCCCC3)cc2c1=O | inactive

SMILES | Potency
CC(C)Cn1c(-c2ccc(S(=O)(=O)N3CCOCC3)cc2)csc1=Nc1cc(Cl)ccc1Cl | inactive
O=C(CCn1c(=O)c2ccccc2n(Cc2ccc(Cl)cc2)c1=O)NCc1ccc2c(c1)OCO2 | inactive
COc1cc(NC(=O)CN(C)S(=O)(=O)c2ccc3nc(C)sc3c2)cc(OC)c1 | inactive
Cc1cc(C)c(NC(=O)c2cc3sc(Cl)cc3n2C)c(C)c1 | inactive
COc1ccc(Nc2ncc(F)c(N3CCOCC3)n2)cc1 | 10 µM (active)
Cc1cc2c(cc1C)C(c1cccc(OC(C)C)c1)CC(=O)N2 (configuration not stated) | inactive
O=C(NCc1ccccc1Cl)c1csc2c1CCCCC2 | inactive
CCSc1ncc(Cl)c(C(=O)Nc2c(C(=O)c3ccccc3)oc3ccccc23)n1 | inactive
CCCCN(CC)C(=O)c1c[nH]c2ccc(S(=O)(=O)Nc3cccc(OC)c3)cc2c1=O | inactive
COc1ccccc1C(=O)CSc1cccc[n+]1[O-] | inactive
CCCN1CCN(CCCNC(=O)Cn2nc(CC)n3c(cc4occc43)c2=O)CC1 | inactive
CC(=O)N1CCc2cc(Br)cc(S(=O)(=O)CCC(=O)NCCc3ccc(Cl)cc3)c21 | inactive
Cc1ccc(F)cc1NC(=O)c1ccc2c(c1)OCO2 | inactive
Cc1cccc(-c2noc(-c3ccc(F)cc3)n2)c1 | 11.2 µM (active)
CCOC(=O)C(Cc1ccccc1)NC(=O)CCc1c(C)nc2c(c(C)nn2-c2ccc(C)c(C)c2)c1C (configuration not stated) | inactive
CCOc1ccc(Nc2oc(/C=C/c3ccc(F)cc3)nc2C#N)cc1 | inactive
COc1ccc(CNC(=O)CC2Oc3ccc(C)cc3NC2=O)cc1 (configuration not stated) | inactive
N#Cc1c(NC(=O)C2CCCO2)sc2c1CCCCC2 (configuration not stated) | 6.31 µM (active)
COc1ccc(C=Nc2cccc3ncccc23)cc1 | inactive
CCOCCCNC(=O)c1c(NC(=O)Cc2coc3ccc(C)cc23)sc2c1CCC2 | inactive
CC(=O)c1sc(N2C(=O)c3oc4ccccc4c(=O)c3C2c2ccc(C)cc2)nc1C (configuration not stated) | inactive
Cc1c(-c2ccccc2)n[nH]c1C(=O)N=Nc1c(O)[nH]c2ccccc12 | 20 µM (active)
Cc1ccc(NN=C2C(=O)OC(C)(C)OC2=O)c(C)c1 | inactive
NS(=O)(=O)c1cc(C(=O)NCCOc2ccccc2)c(Cl)cc1Cl | inactive
COc1ccc2nc(/N=C(\N)NC(=O)Nc3ccccc3)nc(C)c2c1 | inactive
